The record followed here is PubChem BioAssay.

Test [1] has as its system Wnt5a (protein binding on small-molecule microarray). The test is described as follows: Wnt5a binders on small-molecule microarray, primary screen, biophysical, 635/667 nm fluorescence (AID 1142).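 Also: fluorescence read at 667 nm with signal to noise per printed feature.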 To be noted: 635 nm fluorescence, higher = more signal.
Test [2] can be described thus: cell viability in Huh7 cells, primary screen, cytotoxicity control for HCV replication inhibitor project, CellTiter-Glo luminescence, basal, 48 h (AID 1143).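 Also: Huh7 hepatoma cells carrying a hepatitis C replication reporter with no stimulus; test concentration not given here.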 To be noted: Huh7 HCV replicon, higher = more signal, called active from +8 up or from −8 down.
Test [3] is described as follows: P. aeruginosa biofilm formation inhibitors, primary screen, PAO1 strain, BacTiter-Glo luminescence, LB-PBS (AID 1144). As to conditions: 12 h, higher = more signal.
Test [4] is described as follows: CREB reporter modulators without forskolin, primary screen, cell-based, PC12, CRE-LacZ reporter, unstimulated (AID 1145). To be noted: no forskolin, luminescence, 4.5 h, higher = more signal, called active from +8 up or from −8 down.
Test [5] can be described thus: CREB reporter modulators under forskolin, primary screen, cell-based, PC12, CRE-LacZ reporter, forskolin-stimulated (AID 1146).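 Also: PC12 cells with 6xCRE LacZ reporter stimulated by forskolin 10 µM; beta-galactosidase reporter signal reflecting CREB driven transcription.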 As to conditions: luminescence, 4.5 h, higher = more signal, called active from +8 up or from −8 down.
Test [6] addresses Streptavidin (Streptomyces avidinii) (UniProt P22629). The test is described as follows: streptavidin binders on small-molecule microarray, primary screen, artefact control for SMM compound annotation, biophysical, 635/667 nm fluorescence (AID 1147).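 Also: signal reflects streptavidin binding to arrayed compounds as a control protein.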 As to conditions: streptavidin binding, higher = more signal.
Test [7] in a line: small-molecule binders of probe aInhba, primary screen, biochemical, small-molecule microarray, 635/667 nm fluorescence (AID 1148).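 Also: score merges 667nm spot fluorescence with signal-to-noise for antibody binding to printed compounds.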 As to conditions: higher = more signal.
Test [8] has as its target Torsin-1A (Homo sapiens) (UniProt O14656). Briefly: torsin A binders from cell lysate, primary screen, small-molecule microarray, wild-type, 635/667 nm (AID 1149). As to conditions: COS7 hTOR1A-WT lysate, 635 nm fluorescence, higher = more signal.
For test [9] the target is unchanged. Briefly: small-molecule binders of mutant TOR1A in lysate, primary screen, cell lysate, small-molecule microarray, COS7 lysate, 635/667 nm fluorescence (AID 1150).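 Also: score pools 667 nm emission and signal to noise measuring lysate protein binding.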 To be noted: COS7 hTOR1A mutant lysate, 635 nm fluorescence, higher = more signal.
Test [10] relates to Sonic hedgehog protein (Shh). Briefly: small-molecule binders of Shh protein, primary screen, biochemical, small-molecule microarray, 635/667 nm fluorescence (AID 1151).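 Also: Shh protein binding to compounds spotted on small-molecule microarray slides; score combines spot fluorescence intensity with signal-to-noise across triplicate slides.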 To be noted: small-molecule microarray binding, 635 nm fluorescence; higher = more signal.
Test [11] in a line: E. coli DRC41 culture turbidity changes, primary screen, E. coli filamentation inducer project, strain DRC41, OD650, 48 h (AID 1152).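 Also: E. coli MC1000 strain DRC41 lacking acrAB efflux pump and sulA.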 To be noted: E. coli DRC41 (acrAB sulA), higher = more signal, called active from +8 up or from −8 down.
Test [12] can be described thus: small-molecule binders of probe aLefty1, primary screen, biochemical, small-molecule microarray, 635/667 nm fluorescence (AID 1153).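 Also: score merges spot fluorescence with signal-to-noise ratio from the scanned slide images.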 To be noted: higher = more signal.
Test [13] can be described thus: PSAC antagonists in infected red cells, primary screen, cell-based, P. falciparum Indochina, OD700, 1 h (AID 1154). As to conditions: P. falciparum Indochina infected RBC osmotic lysis, higher = more signal, called active from +8 up or from −8 down.
The nature of test [14]: PSAC antagonists in infected red cells, primary screen, cell-based, P. falciparum Indochina, OD700, 2 h (AID 1155).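 Also: lysis reports solute entry through the parasite surface anion channel PSAC; channel blockers reduce lysis of infected cells.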 To be noted: P. falciparum Indochina infected erythrocytes, osmotic lysis OD700; higher = more signal, called active from +8 up or from −8 down.
Test [15] in a line: osmotic lysis modulators in infected erythrocytes, primary screen, PSAC antagonist project, cell-based, P. falciparum Indochina, OD700, 3 h (AID 1156). As to conditions: higher = more signal, called active from +8 up or from −8 down.
Test [16] in a line: PSAC antagonists in infected red cells, primary screen, cell-based, P. falciparum Indochina, OD700, 18 h (AID 1157). As to conditions: P. falciparum Indochina infected erythrocytes, osmotic lysis OD700, 18 h; higher = more signal, called active from +8 up or from −8 down.
Test [17] in a line: modulators of S6 phosphorylation in cells, primary screen, cell-based, A549, cytoblot, luminescence, serum-stimulated (AID 1158).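 Also: serum-stimulated A549 lung adenocarcinoma cells; signal is phosphorylated S6 detected by cytoblot immunostaining with HRP secondary.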 To be noted: A549 phospho-S6 cytoblot, 5 h, higher = more signal.
Test [18] concerns the target NADPH oxidase 2 (Homo sapiens) (UniProt P04839). The test is described as follows: NOX2-dependent H2O2 signal modulators, primary screen, NOX inhibitor project, cell-based, HEK293-NOX2, PMA-stimulated, Amplex Red fluorescence (AID 1159). Also: test concentration not given here. To be noted: 45 min, higher = more signal, called active from +8 up or from −8 down.
Test [19] has as its target NADPH oxidase 4 (Homo sapiens) (UniProt Q9NPH5). The test is described as follows: NOX4-dependent H2O2 signal modulators, primary screen, NOX inhibitor project, cell-based, HEK293-NOX4, tetracycline-induced, Amplex Red fluorescence (AID 1160). As to conditions: 45 min, higher = more signal, called active from +8 up or from −8 down.
For test [20], the target named is NADPH oxidase 5 (Homo sapiens) (UniProt Q96PH1). Briefly: NOX5-dependent H2O2 signal modulators, primary screen, NOX inhibitor project, cell-based, HEK293-NOX5, Amplex Red fluorescence (AID 1161). To be noted: HEK293-NOX5, ionomycin, 45 min, higher = more signal.

Active and inactive are the calls of the source. Unless noted, no rule for the calls is given here.

Torsin-1A (Homo sapiens), sequence (O14656 whole entry, looked up): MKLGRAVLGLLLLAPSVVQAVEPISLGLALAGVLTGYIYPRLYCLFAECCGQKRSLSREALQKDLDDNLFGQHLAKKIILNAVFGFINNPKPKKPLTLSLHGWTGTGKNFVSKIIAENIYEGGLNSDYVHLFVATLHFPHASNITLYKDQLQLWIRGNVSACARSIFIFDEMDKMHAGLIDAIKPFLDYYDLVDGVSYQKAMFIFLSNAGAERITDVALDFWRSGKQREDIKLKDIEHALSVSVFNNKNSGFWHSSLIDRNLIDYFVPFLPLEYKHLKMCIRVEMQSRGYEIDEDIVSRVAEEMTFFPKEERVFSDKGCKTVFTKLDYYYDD
NADPH oxidase 5 (Homo sapiens), sequence (Q96PH1 whole entry, looked up): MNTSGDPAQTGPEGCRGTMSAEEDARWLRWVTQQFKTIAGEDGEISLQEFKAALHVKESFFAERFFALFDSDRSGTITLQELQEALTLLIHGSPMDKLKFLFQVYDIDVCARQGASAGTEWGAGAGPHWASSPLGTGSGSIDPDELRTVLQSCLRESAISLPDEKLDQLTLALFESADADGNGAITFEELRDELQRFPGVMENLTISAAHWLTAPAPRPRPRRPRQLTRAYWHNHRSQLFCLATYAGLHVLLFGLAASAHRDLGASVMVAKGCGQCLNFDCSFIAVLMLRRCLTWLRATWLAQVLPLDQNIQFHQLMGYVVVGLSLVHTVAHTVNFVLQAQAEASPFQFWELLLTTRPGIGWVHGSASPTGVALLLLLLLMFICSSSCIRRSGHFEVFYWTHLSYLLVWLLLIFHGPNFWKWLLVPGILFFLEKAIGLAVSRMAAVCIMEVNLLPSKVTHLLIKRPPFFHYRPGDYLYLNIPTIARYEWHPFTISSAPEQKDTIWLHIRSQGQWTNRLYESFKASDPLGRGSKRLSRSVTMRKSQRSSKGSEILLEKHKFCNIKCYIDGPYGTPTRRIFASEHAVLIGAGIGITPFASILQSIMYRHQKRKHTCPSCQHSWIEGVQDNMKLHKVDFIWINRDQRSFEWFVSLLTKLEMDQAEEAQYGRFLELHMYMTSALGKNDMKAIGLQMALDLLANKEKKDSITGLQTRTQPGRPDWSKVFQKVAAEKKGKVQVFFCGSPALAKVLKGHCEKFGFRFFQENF
NADPH oxidase 4 (Homo sapiens), sequence (Q9NPH5 whole entry, looked up): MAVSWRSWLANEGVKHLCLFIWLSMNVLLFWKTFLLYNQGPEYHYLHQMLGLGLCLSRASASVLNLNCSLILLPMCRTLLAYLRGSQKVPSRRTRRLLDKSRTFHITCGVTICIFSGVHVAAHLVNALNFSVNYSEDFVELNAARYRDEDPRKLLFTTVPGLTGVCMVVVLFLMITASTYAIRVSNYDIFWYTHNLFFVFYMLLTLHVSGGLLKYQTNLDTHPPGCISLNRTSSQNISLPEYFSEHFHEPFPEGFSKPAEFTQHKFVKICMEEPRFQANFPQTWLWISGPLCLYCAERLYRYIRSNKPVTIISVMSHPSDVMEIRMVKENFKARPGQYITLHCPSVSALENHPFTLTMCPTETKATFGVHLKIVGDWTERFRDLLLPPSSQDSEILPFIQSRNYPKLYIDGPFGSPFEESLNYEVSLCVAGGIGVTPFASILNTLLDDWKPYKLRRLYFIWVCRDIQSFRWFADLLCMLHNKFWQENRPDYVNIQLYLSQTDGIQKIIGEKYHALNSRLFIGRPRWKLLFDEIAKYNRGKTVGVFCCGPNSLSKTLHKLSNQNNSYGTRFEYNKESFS
Streptavidin (Streptomyces avidinii), sequence (P22629 whole entry, looked up): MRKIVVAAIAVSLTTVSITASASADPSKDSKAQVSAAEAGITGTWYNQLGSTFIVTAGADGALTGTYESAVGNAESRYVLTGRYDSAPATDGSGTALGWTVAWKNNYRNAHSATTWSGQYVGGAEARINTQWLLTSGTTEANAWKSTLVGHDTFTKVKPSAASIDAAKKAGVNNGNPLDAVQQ
NADPH oxidase 2 (Homo sapiens), sequence (P04839 whole entry, looked up): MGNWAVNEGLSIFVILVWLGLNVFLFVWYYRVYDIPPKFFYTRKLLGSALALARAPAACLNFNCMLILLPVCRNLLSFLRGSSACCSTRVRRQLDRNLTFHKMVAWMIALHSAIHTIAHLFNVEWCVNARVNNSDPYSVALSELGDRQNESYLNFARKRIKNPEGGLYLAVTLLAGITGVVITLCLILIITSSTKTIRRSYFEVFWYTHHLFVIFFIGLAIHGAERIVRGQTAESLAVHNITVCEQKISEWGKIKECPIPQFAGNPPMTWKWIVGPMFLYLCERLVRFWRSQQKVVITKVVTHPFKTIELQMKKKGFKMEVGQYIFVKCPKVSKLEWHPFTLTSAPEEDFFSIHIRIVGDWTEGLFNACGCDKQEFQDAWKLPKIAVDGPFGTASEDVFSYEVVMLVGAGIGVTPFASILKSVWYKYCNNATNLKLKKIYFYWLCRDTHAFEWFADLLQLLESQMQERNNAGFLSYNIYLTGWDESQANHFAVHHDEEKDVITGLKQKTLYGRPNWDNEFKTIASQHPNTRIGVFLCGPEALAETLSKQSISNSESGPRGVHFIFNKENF

Consider `COCCOC(=O)N1C(=O)[C@@]2(c3cc(C#CCCO)ccc31)[C@H](C(=O)Nc1nc3ccccc3s1)[C@H]1C(=O)O[C@H](c3ccccc3)[C@H](c3ccccc3)N1[C@@H]2c1ccc(O)cc1`, for which the composite z-score in [1] was determined as 0.73; in test [6] it was 0.809; in [7] it was 0.279; with Torsin-1A (Homo sapiens) [8], 0.772; in the test with Torsin-1A (Homo sapiens) [9] it was 0.833; in [10] it was 1.06. The same compound had a composite z-score in test [12] of 0.126. Also, the z-score in test [2] is -1.16 (inactive); in test [3], 0.263 (inactive); in test [4], -0.168 (inactive); in test [5], 2.14 (inactive); in test [11], 0.0106 (inactive); in test [13] it was 1.41 (inactive). Also, the z-score is 0.523 (inactive) in [14]; 1 (inactive) in [15]; 0.417 (inactive) in [16]; 0.0869 in [17]; 1.43 (inactive) in [18]; 0.0581 (inactive) in test [19]. In test [20], this compound displayed a z-score of 0.329.
Consider `Cc1ccc(S[C@]2(C(=O)NCc3ccccc3)CC(=O)N(C3CCCCC3)[C@@H]2c2ccc(CO)cc2I)cc1`, for which the composite z-score in test [1] was 0.301; in [6], 1.5; in test [7], -0.0221; in the test with Torsin-1A (Homo sapiens) [8] it was 0.0358; with Torsin-1A (Homo sapiens) [9] it was 0.944; in [10], 0.259. In addition, the composite z-score in test [12] is -0.142. Moreover, the z-score in [2] is -4.53 (inactive); in test [3] it was -0.183 (inactive); in [4], 0.389 (inactive); in test [5] it was 1.01 (inactive); in test [11], -0.148 (inactive); in test [13] it was 5.8 (inactive). Further, the z-score is 1.34 (inactive) in test [14]; 1.04 (inactive) in test [15]; 0.841 (inactive) in [16]; 0.0194 in [17]; -0.031 (inactive) in test [18]; 0.193 (inactive) in [19]. In test [20], this compound showed a z-score of 1.79.
For `Cc1ccc(F)cc1S(=O)(=O)N[C@@H]1CCN(Cc2ccc(Br)cc2)C1`, the composite z-score was -0.144 in [1]; 0.165 in test [6]; -0.0986 in test [7]; 0.476 with Torsin-1A (Homo sapiens) [8]; 0.495 with Torsin-1A (Homo sapiens) [9]; 1.29 in [10]. For the same compound, in test [12], the composite z-score is -0.0099. Further, the z-score in test [2] is -3.58 (inactive); in test [3] it was 0.767 (inactive); in test [4], 0.764 (inactive); in test [5], -1.64 (inactive); in test [11], -1.98 (inactive); in test [13], 2.63 (inactive). Besides, the z-score in test [14] is 1.24 (inactive); in [15] it was 0.759 (inactive); in test [16] it was 0.55 (inactive); in test [17], -0.166; in test [18], -0.955 (inactive); in test [19] it was -0.846 (inactive). This compound also came in with a z-score in test [20] of -2.15.
As for `NCCCCCCNC(=O)[C@@H]1C[C@@H]2C(=O)N[C@@H](CCCCN)C(=O)N2[C@@H]1c1ccc(O)cc1`, the composite z-score was 0.0704 in test [1]; -0.865 in [6]; 0.033 in [7]; 0.822 with Torsin-1A (Homo sapiens) [8]; 1.03 in the test with Torsin-1A (Homo sapiens) [9]; 1.62 in [10]. The composite z-score in test [12] turned out to be 0.614. For the same compound, the z-score was -2.28 (inactive) in test [2]; -0.611 (inactive) in [3]; -1.35 (inactive) in [4]; -0.965 (inactive) in [5]; 0.264 (inactive) in test [11]; 1.11 (inactive) in test [13]. Further, the z-score in [14] is -1.03 (inactive); in [15], -2.05 (inactive); in [16], -1.85 (inactive); in [17], 0.0189; in [18] it was -1.77 (inactive); in test [19], -1.06 (inactive). The z-score in test [20] was -3.51.
